Measured values as given in paper PMC5540273 (PLoS ONE, 2017).

How the values were obtained:
Conditions in all cases: concentration: 1 μM, replicates: in singlicate; n = 1
[1] = tested on: BMX
[2] = tested on: BRAF
[3] = tested on: T1, BRK
T1 construct: gene PTK6

[4] = tested on: BRSK1
[5] = tested on: BRSK2
[6] = tested on: BTK
[7] = tested on: BUB1
[8] = tested on: CAMK1B
[9] = tested on: CAMK1D
[10] = tested on: CAMK1G
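Further: KINOMEscan kinase panel screen.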

Row | Compound | %Inh [1] [%] | %Inh [2] [%] | %Inh [3] [%] | %Inh [4] [%] | %Inh [5] [%] | %Inh [6] [%] | %Inh [7] [%] | %Inh [8] [%] | %Inh [9] [%] | %Inh [10] [%]
1 | COc1ccc(NC(=O)c2ccoc2)cc1-c1ccc(C(=O)NCC2CC2)cc1 [GW810437] | 3 | 0 | 0 | 0 | 4 | 0 | 2 | 19 | 0 | 9
2 | O=C(Nc1n[nH]c2nc(-c3cccc(O)c3)ccc12)C1CC1 [SB-711805] | 4 | 46 | 0 | 53 | 17 | 0 | 0 | 0 | 19 | 0
3 | CN(C)CCNS(=O)(=O)c1ccc(-c2ccnc3[nH]ccc23)cc1 [GSK977620] | 9 | 0 | 16 | 19 | 0 | 0 | 29 | 0 | 66 | 8
4 | COC(=O)Nc1nc2ccc(Oc3ccc(CC(=O)Nc4cc(C(F)(F)F)ccc4F)cc3)cc2[nH]1 [GW680903] | 16 | 45 | 20 | 1 | 0 | 0 | 63 | 30 | 0 | 0
5 | CC(C)NCC(Cc1ccccc1)NC(=O)c1cc(Br)c(-c2ccnc3[nH]ccc23)s1.Cl.Cl (stereo not shown) [GSK1383281] | 5 | 0 | 0 | 0 | 0 | 0 | 43 | 29 | 27 | 0
6 | Cc1cc(-c2ccnc(Nc3cccc(C#N)c3)n2)cc(C)c1O [GSK1440913] | 25 | 4 | 25 | 2 | 0 | 14 | 52 | 24 | 8 | 22
7 | CS(=O)(=O)c1cccc(CNc2nc(Nc3ccc4c(c3)CCC(=O)N4)ncc2C(F)(F)F)c1 | 0 | 0 | 0 | 0 | 0 | 0 | 0 | 0 | 8 | 0
